Bioassay records (PubChem)
Shown are actives, neighbours in structure and some others; about 18% of the full set was active somewhere.
DT40 TDP1 no CPT: qHTS for Inhibitors of human tyrosyl-DNA phosphodiesterase 1 (TDP1): qHTS in cells in absence of CPT; DT40 Tdp1-/- hTDP1 cells, no CPT, ATP luminescence, 48 h; Potency, µM (doses to about 46.2 µM), inactives show top-dose activity change, negative = growth inhibition, usual class: inhibitors; 420,000 compounds, 15% hits; AID 686978, 2013; further: potency means the concentration at half of the fitted maximal effect; nearly all actives have a fitted effect of over 55% in size
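Compound effects on proliferation are scored in DT40 Tdp1-/-;hTDP1 cells in the absence of CPT. ATP levels (CellTiter-Glo luminescence) are recorded after a ≥48 hr, 37 °C incubation.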
RORgamma inh: inhibitors of mouse ROR gamma transcriptional activity; Potency, µM (top dose mostly 53.6 µM), for the others: at the top dose activity change, negative = inhibition, most hits filed as inhibitors; AID 2551; Drosophila S2 Gal4-RORgamma UAS-luciferase reporter, 20 h; 310,000 compounds, 5.4% hits; further: potency means the concentration at half of the fitted maximal effect; nearly all actives have a fitted effect of over 60% in size
Target sequence (P51450 whole entry, looked up, the tested form may be a part): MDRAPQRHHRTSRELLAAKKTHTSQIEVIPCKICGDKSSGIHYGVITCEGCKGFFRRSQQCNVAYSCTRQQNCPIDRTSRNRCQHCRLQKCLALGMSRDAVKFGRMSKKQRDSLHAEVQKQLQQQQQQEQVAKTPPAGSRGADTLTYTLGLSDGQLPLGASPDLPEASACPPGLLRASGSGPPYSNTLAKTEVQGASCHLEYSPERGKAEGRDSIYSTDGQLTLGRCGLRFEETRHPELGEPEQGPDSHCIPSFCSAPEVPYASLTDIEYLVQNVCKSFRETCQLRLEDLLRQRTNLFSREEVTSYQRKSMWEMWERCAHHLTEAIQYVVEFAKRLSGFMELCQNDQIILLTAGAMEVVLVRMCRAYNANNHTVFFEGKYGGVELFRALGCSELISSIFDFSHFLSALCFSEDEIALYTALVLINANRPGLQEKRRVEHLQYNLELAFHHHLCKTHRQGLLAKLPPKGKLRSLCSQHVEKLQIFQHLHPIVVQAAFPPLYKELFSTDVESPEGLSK
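Compounds are pin-transferred onto Drosophila Schneider cells expressing a copper-inducible Gal4–ROR gamma transactivation domain fusion. After 1 hr, copper sulfate is added to 700 uM final; luciferase is read 20 hr later.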
DT40 TDP1 CPT: growth inhibition of DT40 Tdp1-/-;hTDP1 cells with camptothecin (screen for TDP1 inhibitors) | 420,000 compounds, 12% hits | chicken DT40 Tdp1-/-;hTDP1 cells + 20 nM CPT, ATP luminescence, 48 h | AID 686979 | Potency, µM (doses to about 46.2 µM), for the others: top-dose activity change, negative = growth inhibition, hits mostly inhibitors; further: potency means the concentration at half of the fitted maximal effect; nearly all actives have a fitted effect of over 55% in size
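Chicken DT40 Tdp1-/- cells stably complemented with human TDP1 were seeded at 400 cells/well in medium containing 20 nM camptothecin, exposed to pin-transferred compounds, and grown at 37 °C for at least 48 hr. Viability was read as ATP luminescence.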
IL-1B inflam inh: blocks inflammasome-driven IL-1 beta release | 360,000 compounds, 4.7% hits | activity change, % at 57.5 µM | THP-1 LPS/ATP IL-1B secretion, AlphaLISA, 16 h; active compounds read low; in the data active means activity change below about -50%; inconclusive means mostly about -30% to -49%
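Secreted IL-1B measured by AlphaLISA bead assay after 16 h compound exposure of THP-1 cells; compounds (final up to 57.5 uM) added 1 h before LPS (250 ng/mL) and ATP (1.25 mM) stimulation; lower signal means less secretion.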
VP16 counter: inhibits Gal4-VP16 luciferase reporter, ROR gamma counter-screen; Drosophila S2 Gal4-VP16 UAS-luciferase, luminescence, 20 h; Potency, µM (titrated, usually from 53.6 µM), without a hit: at the top dose activity, negative = inhibition, most hits filed as inhibitors; 310,000 compounds, 3.5% hits; AID 2546;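 further: Gal4-VP16 expression switched on by copper sulfate through the metallothionein promoter; potency means the concentration at half of the fitted maximal effect; nearly all actives have a fitted effect of over 50% in size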
LDHA block: LDHA (human) enzyme inhibition; activity change, % (values are at about 110 or 230 µM); AID 1347041; 480,000 compounds, 0.15% hits; purified LDHA, NADH/diaphorase-resazurin fluorescence; active compounds read low; in the data active means activity change below about -30%; inconclusive means mostly about -25% to -30%;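 further: plate controls were DMSO wells for no effect and wells without enzyme for full effect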
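LDH5 2 nM; NADH 0.06 mM, pyruvate 0.2 mM; 200 mM Tris pH 7.4, EDTA, Tween-20; 5 min RT. Detection: diaphorase 0.133 mg/mL + resazurin 37 µM, fluorescence ex540/em590 at 0 and 20 min; normalized to enzyme-free and DMSO wells.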
Active calls of the source: *; u = inconclusive; x = no result given. Unless noted, the call rests on the fitted dose curve; in most records, active means well fitted curve in the direction sought with a large enough effect; inconclusive means small, poorly fitted or top-dose-only effect, or another doubt; inactive means no such curve, though single readings can be large; an effect the other way counts as inactive or inconclusive. Unless noted, on the % scale 0 is the no-effect control and ±100 the full control effect.

SMILES	DT40 TDP1 no CPT	RORgamma inh	DT40 TDP1 CPT	IL-1B inflam inh	VP16 counter	LDHA block
CN(c1ccccc1)S(=O)(=O)c1ccc(C(=O)OCn2nnc3ccccc3c2=O)cc1	x	x	x	x	x	-1.8
CCN(CC)c1ccc(C2C(C(=O)Nc3ccccc3F)=C(C)NC3=C2C(=O)CCC3)cc1 (stereo unspecified)	x	x	x	x	x	-3.3
O=C(Nc1ccc(OCC(=O)N2CCOCC2)cc1)c1ccccc1F	-2.6%	u	1.5%	19.2	u	-9.9
Cc1cc(C)cc(N2C(=O)C=CC2=O)c1	0.82µM*	x	0.731µM*	-103.1*	x	-12.9
COc1ccc(NC(=O)c2c(-n3cnnn3)sc(C)c2C)cc1Cl	x	x	x	x	x	0.4
N#CCOc1ccc(NC(=O)c2ccc3ccccc3n2)cc1	x	x	x	x	x	-21.3
CCCNC(=O)COc1cccc(-c2nc(-c3ccc(C)cc3)no2)c1	x	x	x	x	x	1.4
Cc1[nH]c2ccccc2c1C(C[N+](=O)[O-])c1cccs1 (stereo unspecified)	u	40.4%	u	-95.9*	-4.0%	-3.7
CCN(CC)C(=S)SCC(=O)c1ccc(F)cc1	4.11µM*	u	2.91µM*	9.0	-9.7%	-3.0
CCOc1ccc(-n2c(-c3ccc(OC)cc3)c[n+]3c2CCCCC3)cc1	0.0291µM*	11.2µM*	0.206µM*	-70.3*	2µM*	-1.4
CCCNC(=O)c1ccccc1OCc1ccc(Cl)cc1	x	x	x	x	x	9.7
Nn1c(SCc2ncc(-c3ccccc3)o2)nnc1-c1ccc(Cl)cc1	x	x	x	x	x	-5.4
CC(=O)c1sc(N/N=C\c2cccc(Br)c2)nc1C	u	u	u	-66.3*	u	-3.1
Cc1cc2n(n1)SC(Nc1ccccc1)N2 (stereo unspecified)	5.9%	3.16µM*	2.0%	-9.3	4.47µM*	-3.8
Nc1nc2c(ncn2CCC(CO)CO)c(=O)[nH]1	1.68µM*	7.5%	0.668µM*	x	-1.5%	x
Cc1cccc(C)c1-n1nnnc1C(C1CC1)N1CCN(C/C=C/c2ccccc2)CC1 (stereo unspecified)	u	x	u	-20.5	x	-9.3
COc1ccccc1CCC(=O)OCC(=O)Nc1ccc(C(N)=O)cc1	-99.2%	7.7%	14.6µM*	19.0	-1.7%	-2.7
Cc1ccc2c(C)cc[n+](CCCS(=O)(=O)[O-])c2c1	-14.1%	-14.5%	-5.3%	-14.2	-4.7%	8.5
Cc1ccc(S(=O)(=O)N2CCN(C(=O)COC(=O)Cc3ccc(F)cc3)CC2)c(C)c1	-14.8%	x	-2.4%	11.9	x	-1.4
COc1cc(-c2coc3c(C(=O)NCc4cccc(Cl)c4)cccc23)ccc1O	18.4µM*	x	u	-54.5*	x	-3.7
CSc1cccc(NC(=O)C2CCN(S(=O)(=O)c3ccc4c(c3)CCCN4C(=O)C3CCC3)CC2)c1	11.6µM*	x	u	x	x	-8.3
CCCCC(=O)Nc1oc2c(C)cccc2c(=O)c1-c1ccccc1	x	x	x	x	x	-4.9
Cc1ccc(C)c(-n2cc(CNCCc3cnccn3)c(-c3ccccc3)n2)c1	u	-10.0%	u	u	-6.4%	1.1
O=C1C[C@@H]2CCN3C(=O)CCC[C@@H]([C@H]23)[C@@H]1Cc1ccccc1	9.0%	-10.9%	-3.1%	35.6	-0.1%	2.9
COC(=O)c1c(-c2cccs2)csc1NC(=O)c1cc(OC)cc(OC)c1	u	x	16.4µM*	x	x	2.3
SMILES	DT40 TDP1 no CPT	RORgamma inh	DT40 TDP1 CPT	IL-1B inflam inh	VP16 counter	LDHA block
Cc1cc(C(=O)N(C)CC(=O)Nc2ccccc2C(F)(F)F)c(C)o1	23.1µM*	u	16.4µM*	-28.5	u	-0.8
CC(=O)c1cccc(NC(=S)NC(=O)CC(C)C)c1	-7.2%	u	0.0%	-3.7	7.94µM*	-1.8
Cc1ccc(Cl)cc1N1CCN(CC(=O)N(C)CC(=O)Nc2ccccc2C(F)(F)F)CC1	x	x	x	x	x	-1.8
O=C(CN1CCN(C(=O)c2nn(-c3ccccc3)c(=O)c3ccccc23)CC1)N1CCOCC1	x	x	x	x	x	-4.5
CN(N)c1nc(C(F)(F)F)nc2ccccc12	-24.9%	7.7%	-5.8%	-5.2	8.6%	-14.2
Cc1nc2c(C(=O)NCc3cccs3)cnn2c(C)c1Cc1ccccc1	x	33.8%	x	x	-7.4%	x
Cc1ccc([N+](=O)[O-])c(NC(=O)COc2ncnc3ccccc23)c1C	x	x	x	x	x	0.1
O=C(CN1C(=O)NC(CCc2ccccc2)C1=O)Nc1cccc(Br)c1 (stereo unspecified)	16.4µM*	x	u	-27.6	x	-3.9
CCNC(=O)c1cc2c(c(-c3cccc(-c4ccccc4F)c3)n1)[C@H](CCO)N(C(=O)CC)C2	5.8µM*	x	7.31µM*	37.7	x	-1.3
O=S(=O)(NCC1(N2CCOCC2)CCCCC1)c1ccc(F)c(F)c1F	u	x	10.3µM*	1.7	x	-4.0
CN1CCc2c(sc3c2c(=O)n(-c2ccccc2)c2nnc(SCc4ccc(Cl)cc4)n32)C1	u	19.1%	13µM*	-81.0*	-17.6%	-1.7
COc1ccc(NC(=O)CN(C)C(=O)COc2ccccc2Cc2ccccc2)cc1	18.4µM*	x	25.9µM*	-2.6	x	-2.1
CSCC[C@H](NC(=O)OC(C)(C)C)C(=O)N/N=C/c1cccc2nccnc12	u	-14.1%	u	24.2	-3.2%	-2.7
COc1ccc(OCCn2cc(/C(N)=N/O)c3ccccc32)cc1	u	u	-17.1%	-57.4*	-16.9%	-3.0
CCS(=O)(=O)N1CCc2cc(C(=O)CSc3ccc(F)cc3F)ccc21	x	x	x	x	x	-15.3
Cc1cccc(N2CCN(S(=O)(=O)c3c(C(=O)N4CCC(C)CC4)c(C)n(C)c3C)CC2)c1C	23.1µM*	x	-114.3%	x	x	-3.7
CC(C)(C)C(=O)NC1=NCCS1	9.5%	-20.2%	-5.5%	14.2	-13.6%	-8.6
O=C1/C(=C/c2ccc(F)c(Br)c2)Cc2ccccc21	x	x	x	x	x	-11.6
Cc1c(NC(=O)CSc2ccc(Cl)cc2)cccc1-c1nc2ncccc2o1	u	-27.0%	u	u	-9.7%	-5.9
CCOc1cc(C(=O)NC(=S)Nn2cnnc2)cc(OCC)c1OCC	3.1%	-5.8%	1.8%	31.2	-17.2%	-7.5
COc1cccc(C(CNc2ccc(S(=O)(=O)N3CCN(C)CC3)cc2[N+](=O)[O-])N(C)C)c1 (stereo unspecified)	u	x	23.1µM*	-16.4	x	-1.9
